tested on: T1, VEGFR2; settings: concentration: 1 μM, replicates: in singlicate; n = 1
T1 construct: gene KDR
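Also: KINOMEscan kinase panel screen.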

Row | Compound | %Inh
1 | COC(=O)Nc1nc2cc(Oc3ccc(NC(=O)Nc4cccc(SC)c4)cc3)ccc2[nH]1.Cl [GW697999] | 77%
2 | Cc1ccc(O)cc1Nc1ccnc2cc(-c3ccc(CN4CCCCC4)o3)ccc12 [GW557777] | 93.6%
3 | CN(c1ccc2c(c1)nc(NCc1ccccc1)n2C)c1ccnc(Nc2ccc(CS(C)(=O)=O)cc2)n1.Cl [GW811603] | 99.5%
4 | COc1cccc(C2=C(Nc3cccc(O)c3)C(=O)NC2=O)c1 [SB-390771] | 3%
5 | CC(C)NCC(Cc1ccccc1)NC(=O)c1cc(Br)c(-c2ccnc3[nH]ccc23)s1.Cl.Cl (centres unmarked) [GSK1383281] | 33%
6 | Cc1ccc(O)cc1Nc1ccnc2ccc(C(C)(C)C)cc12 [GW856805] | 54%
7 | NCCC(NC(=O)c1cc(Br)c(-c2ccnc3[nH]ccc23)s1)c1ccccc1.O=C(O)C(F)(F)F.O=C(O)C(F)(F)F (centres unmarked) [GSK1307810] | 55%
8 | COc1ccc(C2=C(Nc3cccc(O)c3)C(=O)NC2=O)cc1 [SB-390766] | 0%
9 | O=C(O)C(F)(F)F.O=c1[nH]ccc2nc(N[C@@H]3CCNC3)nc(Nc3cc(Cl)cc(Cl)c3)c12 [GSK2188764] | 15%
10 | Cc1ccc(C)c(NC(=O)Nc2ccc(C)c(-c3ccc(C(=O)Nc4ccncc4)cc3)c2)c1 [GSK1398473] | 3%
11 | Cn1cc(-c2ccc3c(c2)CCN3C(=O)Cc2cc(F)cc(F)c2F)c2c(N)ncnc21 [GSK2634140] | 0%
12 | N#Cc1cnc2cc(-c3cnc(CNCCN4CCOCC4)s3)ccc2c1Nc1ccc(Oc2ccccc2)cc1 [GW664114] | 12%
13 | CN1CCN(Cc2ccc(NC(=O)Nc3ccc(N(C)c4ccnc(Nc5ccc(CS(C)(=O)=O)cc5)n4)cc3)cc2)CC1.Cl [GW827654] | 99.9%
14 | Fc1cc(Cl)ccc1Nc1ccnc2cc(-c3ccc(CN4CCOCC4)o3)ccc12 [GW560109] | 82%
15 | Cl.N#CCc1ccc(Nc2nccc(Nc3ccc(Oc4ccccc4)cc3)n2)cc1 [GW639905] | 0%
16 | CN(c1ccc(F)c(NC(=O)c2cccc(OC(C)(C)C#N)c2Cl)c1)c1ccc2nc(NC(=O)C3CC3)sc2n1 | 91.9%
17 | CN(C)c1ncnc2nc[nH]c12 [SKF-31736] | 5%
18 | O=C(Nc1c(F)cccc1F)c1cc(C(=O)c2ccccc2F)c[nH]1 [GSK1326180] | 0%
19 | Nc1ncc(-c2ccc3nccc(-c4ccncc4)c3c2)cc1S(=O)(=O)N1CCCCC1 [GSK1693850] | 18%
20 | Fc1cc(Cl)ccc1Nc1ccnc2cc(-c3ccc(CN4CCSCC4)o3)ccc12 [GW560106] | 65%
21 | CS(=O)(=O)c1cccc(CNc2nc(Nc3ccc4c(c3)CCC(=O)N4)ncc2C(F)(F)F)c1 | 68%
22 | COC(=O)Nc1nc2ccc(Oc3ccc(CC(=O)Nc4cc(C(F)(F)F)ccc4F)cc3)cc2[nH]1 [GW680903] | 63%
23 | Cl.Cl.NC(CNC(=O)c1cc(Br)c(-c2ccnc3[nH]ccc23)s1)c1ccccc1 (centres unmarked) [GSK1322949] | 30%
